DAX1 inh-1 – blocks DAX1 repression of SF-1 activated StAR promoter; AID 652010; HEK293T StAR-luciferase reporter, SF-1/DAX-1 repression relief; inhibition, % at 6.8 µM; 370,000 compounds, 1.1% hits;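 active = inhibition above the mean over all tested compounds plus 3 SD, cut at about 3.6% in these data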;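 also: 0% = DAX-1 cells with DMSO and 100% = cells lacking DAX-1 with DMSO; higher inhibition means more luminescence from relief of DAX-1 repression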
hcDAF12 agonist – H. contortus DAF-12 activation, primary screen. HEK293 hcDAF-12 lit1-tk-luc reporter, luminescence; 0% DMSO, 100% Δ7-dafachronic acid. activation, % at 6.8 µM. 370,000 compounds, 1.4% hits. AID 652067;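 active = activation above the mean of all tested compounds plus 3 SD, cut at about 5.5% in these data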;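 also: 100% = response to 3 µM Δ7-dafachronic acid high control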
ssDAF-12 act – activates DAF-12 receptor from parasite S. stercoralis; AID 652126; 370,000 compounds, 1% hits; HEK293 ssDAF-12/GRIP1 lit1-tk-luc reporter, luminescence; % of 3 µM dafachronic acid response; activation, % at 6.8 µM;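 active = activation above the mean over all tested compounds plus 3 SD, cut at about 0.9% in these data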;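 also: 0% = DMSO-only wells and 100% = 3 µM delta7-dafachronic acid wells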
hgDAF12 agonist – hgDAF-12 agonism, primary luciferase screen. HEK293 GAL4-hgDAF12 UAS-luciferase reporter, agonist luminescence; normalized to butyrate control. 370,000 compounds, 1.8% hits. activation, % at 6.8 µM. AID 687014;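 active = activation above a cutoff set at the mean of all screened compounds plus 3 SD, cut at about 10% in these data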;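 also: 0% = DMSO wells and 100% = sodium butyrate wells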
DAX1 inh-2 – NR0B1 (DAX1) inhibition; P51843; HEK293 Gal4-DAX1 luciferase reporter, luminescence; inhibition, % at 6.75 µM; 340,000 compounds, 0.99% hits; AID 504766;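 active = inhibition above the mean over all tested compounds plus 3 SD, cut at about 4.2% in these data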;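 also: 0% = DAX1-transfected cells with DMSO and 100% = empty-vector control cells with DMSO; inhibition shows as a rise in luminescence from relieved DAX1 repression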
Target sequence (P51843 207-470 limits assumed): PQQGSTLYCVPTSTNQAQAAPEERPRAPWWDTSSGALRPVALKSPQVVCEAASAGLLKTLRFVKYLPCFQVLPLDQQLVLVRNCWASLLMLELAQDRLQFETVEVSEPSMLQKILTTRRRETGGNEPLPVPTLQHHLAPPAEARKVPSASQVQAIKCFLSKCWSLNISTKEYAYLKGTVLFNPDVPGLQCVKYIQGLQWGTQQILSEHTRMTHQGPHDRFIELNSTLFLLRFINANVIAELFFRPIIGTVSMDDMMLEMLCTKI
DAX1 conf – confirmation of human DAX1 (NR0B1) inhibitors | inhibition, % at 6.8 µM | HEK293T StAR-promoter luciferase reporter, SF-1/DAX-1 repression | 2,400 compounds, 87% hits | shares compounds with DAX1 inh-1;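 active = inhibition above the average of every tested compound plus 3 SD, cut at about 3.8% in these data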;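 also: 0% = DAX-1 cells with DMSO and 100% = no DAX-1 control cells with DMSO; active compounds raise luminescence by relieving repression of the StAR reporter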
SF1 AF2mut Luc – counter-screen for DAX1 inhibitors: nonselective inhibitors with SF-1 AF2 mutant | shares compounds with DAX1 inh-1 | HEK293 StAR-luciferase, luminescence | 2,400 compounds, 78% hits | inhibition, % at 6.8 µM;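 active = inhibition above the mean of all tested compounds plus 3 SD, cut at about 3% in these data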;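 also: 0% = DAX-1 transfected cells with DMSO and 100% = cells without DAX-1 with DMSO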
Starred values were filed as active, the others as inactive; x = no result shown. The list is not random: actives were taken first. Their share in the collection is about 4.1%.

SMILES | DAX1 inh-1 | hcDAF12 agonist | ssDAF-12 act | hgDAF12 agonist | DAX1 inh-2 | DAX1 conf | SF1 AF2mut Luc
Nn1c(SCc2cccc(F)c2)nnc1-c1cccnc1 | 0.1 | -1.0 | 1.1* | 1.9 | 5.7* | x | x
O=C(O)c1ccccc1C=NN=C1c2ccccc2-c2ccccc21 | -0.2 | 2.2 | 0.2 | 1.1 | 0.7 | x | x
COC(=O)[C@]1(C)N[C@H](CN(C)C(=O)c2ccccc2)[C@@H]2C(=O)N(Cc3ccccc3)C(=O)[C@@H]21 | 0.0 | 2.4 | -1.1 | 2.2 | -0.7 | x | x
O=C(COC(=O)c1ccccc1-n1cnnn1)c1ccc(F)cc1 | 7.7* | 3.6 | -0.1 | 7.1 | 3.2 | 7.5* | 5.6*
COc1ccc(/C(C)=N/Nc2nccnc2Cl)cc1 | 5.6* | 2.4 | 0.7 | 8.0 | -1.2 | 4.2* | 2.8
CC(=O)c1cccc(NC(=O)/C(=C\c2cccnc2)NC(=O)c2ccc(C)cc2)c1 | -0.4 | 0.3 | -1.2 | 1.2 | 1.4 | x | x
CC(=O)N1CCN(C(=O)c2oc3ccccc3c2C)CC1 | 5.3* | 1.8 | -1.4 | 1.0 | 0.9 | 2.5 | 3.7*
O=C(c1ccncc1)N(c1ccc(N2CCOCC2)cc1)C(c1ccccc1)c1nc2ccccc2[nH]1 (stereo unspecified) | 5.3* | 6.2* | 0.1 | 13.1* | x | 7.7* | 4.9*
COCCN1CCCc2nc(-c3ccc(Br)cc3)ccc21 | 4.0* | 0.5 | -0.4 | 10.5* | x | x | x
CN1CCN(c2ccccc2NC(=S)NC(=O)c2cc3ccccc3o2)CC1 | -0.3 | -0.9 | -1.0 | 0.1 | 0.5 | x | x
Cc1nnc(NC(=O)c2nc(S(=O)(=O)Cc3ccccc3)ncc2Cl)s1 | 5.6* | -2.5 | -1.0 | 1.9 | 2.3 | 2.7 | -2.2
CC(=O)c1cccc(NC(=O)/C(=C\c2ccco2)NC(=O)c2ccco2)c1 | 4.9* | -1.2 | -1.3 | -0.3 | 1.3 | 0.8 | 0.7
CCC(NC(=O)c1cc(COc2ccc(F)cc2Cl)on1)c1ccncc1 (stereo unspecified) | -5.9 | -3.0 | -1.4 | -2.4 | -1.1 | x | x
O=C(Nc1ccc2c(c1)Cc1ccccc1-2)NC1CCCCN(Cc2ccc(Cl)cc2)C1=O (stereo unspecified) | 0.0 | 0.5 | 0.4 | 7.3 | x | x | x
CNS(=O)(=O)c1cccc(C(=O)NCC2(N3CCOCC3)CCCCC2)c1 | 0.6 | -0.5 | -1.2 | -2.8 | -0.2 | x | x
Cc1ccc(C2=NNC(c3cccc(F)c3)S2)cc1 (stereo unspecified) | 9.5* | 13.8* | 1.6* | 17.4* | -1.8 | 11.4* | 5.2*
Cc1ccc(NC(=O)c2ccc(OCC3CCCO3)cc2)nc1 (stereo unspecified) | 8.3* | 3.5 | 0.0 | 11.6* | 0.3 | 6.7* | 3.3*
COC(=O)C1=C(C)N(Cc2ccc(C(F)(F)F)cc2)C(=NCc2ccccc2)NC1c1ccc(Cl)cc1 (stereo unspecified) | 0.4 | 3.9 | -0.8 | 1.0 | x | x | x
COCCNC(=O)COC(=O)c1cccnc1SC | 0.3 | -0.4 | -1.4 | -1.1 | 0.0 | x | x
CSc1ccc(C2C(C(=O)c3ccco3)=C(O)C(=O)N2c2nnc(SC)s2)cc1 (stereo unspecified) | 6.4* | 3.7 | -0.7 | 12.1* | -0.9 | 3.3 | 3.1*
COc1ccc2nc(N3CCN(C(=O)C4COc5ccccc5O4)CC3)sc2c1 (stereo unspecified) | 7.1* | 2.5 | -0.6 | 10.3 | 0.1 | 10.9* | 5.5*
Cc1ccc(C2=N/C(=C\c3coc4ccccc4c3=O)C(=O)O2)cc1 | 0.2 | 0.6 | -0.4 | -1.5 | x | x | x
Cc1ccc2c(c1)-c1nc3ccccc3cc1C2=NC1CCCCC1 | 4.8* | 12.6* | 1.6* | 18.9* | 3.6 | 4.0* | 2.4
C=CCN1[C@H](C)COc2cc(N3CCCC3)ccc2S1(=O)=O | -2.0 | 0.4 | -1.7 | -2.9 | x | x | x

Screening data deposited in PubChem BioAssay by The Scripps Research Institute Molecular Screening Center.
